# Sampled rows, rich in hits. Any-hit rate of the full collection: about 7.5%.
# SMN2 splice up: qHTS Assay for Enhancers of SMN2 Splice Variant Expression; HEK293 SMN2-luciferase splicing reporter, luminescence, 30-36 h; Potency, µM (highest dose often 46.1 µM), without a hit: at the top dose activity change, positive = activation, most hits filed as activators; 210,000 compounds, 2.8% hits; also: % of control where 0% means no effect; nearly all actives have a fitted effect of over 55% in size
#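 HEK293 cells carry an SMN2 minigene-luciferase reporter in which exon 7 inclusion puts luciferase in frame. Cells were seeded at 2000 cells/well, attached for 10-12 hours, then exposed to compounds for 30-36 hours at 37C before ONE-Glo luminescence.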
# Rab9 prom act: qHTS Assay for Rab9 Promoter Activators. Huh7 Rab9 promoter-luciferase reporter, luminescence, 24 h. Potency, µM (highest dose often 9.22 µM), inactives show at the highest dose activation, negative = inhibition, usual class: activators. 320,000 compounds, 2.8% hits; also: % of control where 0% means no effect; nearly all actives have a fitted effect of over 60% in size
#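 Huh7 cells stably carrying Rab9 promoter–luciferase reporter, plated 1500 cells/well, compound added after 2 h and incubated 24 h at 37 °C; luciferase luminescence then read after 10 min with detection reagent.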
# FLuc modulator: qHTS profiling assay for firefly luciferase inhibitor/activator using purifed enzyme and Km concentrations of substrates (counterscreen for miR-21 project). AID 588342, 2011. 360,000 compounds, 6.9% hits. Potency, µM (titrated, usually from 57.5 µM), for inactives: at the top dose activity change, negative = inhibition, usual class: inhibitors. purified FLuc, Km substrates, luminescence inhibition;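 also: plate controls were vehicle for no effect and reference inhibitor for full effect; nearly all actives have a fitted effect of over 55% in size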
# Target sequence (P08659 whole entry, looked up): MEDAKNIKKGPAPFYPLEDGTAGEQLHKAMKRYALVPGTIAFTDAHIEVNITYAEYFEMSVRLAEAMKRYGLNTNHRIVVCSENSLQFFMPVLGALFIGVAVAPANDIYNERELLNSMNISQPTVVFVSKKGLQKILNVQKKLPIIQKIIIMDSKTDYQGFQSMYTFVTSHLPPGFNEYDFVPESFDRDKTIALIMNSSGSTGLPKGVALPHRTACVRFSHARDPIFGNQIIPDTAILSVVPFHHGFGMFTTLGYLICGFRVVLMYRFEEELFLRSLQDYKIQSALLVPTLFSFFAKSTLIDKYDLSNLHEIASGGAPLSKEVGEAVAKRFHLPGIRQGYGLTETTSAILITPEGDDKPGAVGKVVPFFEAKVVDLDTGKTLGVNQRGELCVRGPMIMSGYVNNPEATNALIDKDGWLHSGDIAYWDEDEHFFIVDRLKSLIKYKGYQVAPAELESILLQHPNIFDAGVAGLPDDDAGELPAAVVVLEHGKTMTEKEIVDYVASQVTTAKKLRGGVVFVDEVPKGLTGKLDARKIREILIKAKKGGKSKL
#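 Purified P. pyralis luciferase, 10 nM final, with Km-level 10 uM D-luciferin and 10 uM ATP in 50 mM Tris acetate pH 7.5, 10 mM Mg acetate, 0.01% Tween-20, 0.05% BSA; 6-point qHTS titration about 60 µM downward; luminescence read.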
# ELG1 genotox: qHTS screen for small molecules that induce genotoxicity in human embryonic kidney (HEK293T) cells expressing luciferase-tagged ELG1. HEK293T ELG1-luciferase reporter, luminescence, 16 h. Potency, µM (titrated, usually from 46 µM), inactives show at the top dose activity change, positive = activation, usual class: activators. 330,000 compounds, 1.3% hits. AID 504466, 2011; also: % of control where 0% means no effect; nearly all actives have a fitted effect of over 60% in size
#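 ELG1-luciferase HEK293T cells, 2,000/well; compound pinned in; 16 hr, 37 °C, 5% CO2; ONE-Glo, 30 min RT; luminescence on CCD imager.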
# NPC1 prom act: qHTS Assay for NPC1 Promoter Activators. Huh7 NPC1 promoter luciferase reporter, 24 h. Potency, µM (highest dose often 9.22 µM), for inactives: top-dose activation, hits mostly activators. 320,000 compounds, 2.4% hits; also: % of control where 0% means no effect; nearly all actives have a fitted effect of over 60% in size
#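 Cells: Huh7 expressing luciferase under the NPC1 promoter, 1500/well. Seeded 2 h, compound added, incubated 24 h at 37 °C. Luciferase reagent, 10 min ambient, then luminescence.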
# The depositor's hits bear a star; ? = inconclusive; . = no result shown; [ ] = remark or other dose. Calls follow the shape of the dose curve; as a rule, active = well fitted curve in the direction sought with a large enough effect; inconclusive = small, poorly fitted or top-dose-only effect, or another doubt; inactive = no such curve, though single readings can be large; an effect the other way counts as inactive or inconclusive. Potency is read from the fitted curve at half-maximal effect.
SMILES,SMN2 splice up,Rab9 prom act,FLuc modulator,ELG1 genotox,NPC1 prom act
Cn1ncc2c(O/N=C(\N)c3ccc(C(C)(C)C)cc3)ncnc21,.,-41.4%,15.1µM*,-22.3%,-43.2%
O=C(NCc1ccccc1)c1cc2sccc2n1Cc1ccc(F)cc1,-22.6%,.,5.4%,.,.
CCc1nnc(/N=C/c2c(O)n(-c3ccc(Cl)cn3)c(=O)c3ccccc23)s1,-5.8%,-0.1%,2.69µM*,-1.7%,2.5%
CCOc1ccc(S(=O)(=O)N(CC)CC(=O)NCc2ccccn2)cc1C,.,0.7%,-3.4%,0.6%,-1.0%
COc1cccc(N/C=C/c2onc(C)c2[N+](=O)[O-])c1,?,2.51µM*,-2.8%,?,?
COc1ccc(OC)c(NC(=O)Cn2cc(C#N)c3ccccc32)c1,24.0%,5.0%,8.4%[2.3 µM],-4.2%,1.0%
COc1ccc(S(=O)(=O)N2CCC(c3ccncc3)CC2)cc1Cl,.,.,-1.1%,.,.
CCC(=O)Nc1nc(C)c(-c2csc(Nc3ccc(C(=O)O)cc3)n2)s1,.,7.3%,16.9µM*,0.0%,-2.6%
CCN(CC)c1ccc(NC(=O)c2ccc(Br)o2)cc1,11.2µM*,0.794µM*,5.36µM*,?,1.58µM*
CC(NC(=O)c1ccc(C23CC4CC(CC(C4)C2)C3)cc1)C(=O)O (stereo not given),10.3%,0.8%,19µM*,-1.9%,-0.5%
O=C(O)CSc1cc(C(=O)c2cc(F)ccc2O)cn2c(=O)c3c(-c4ccccc4)csc3nc12,.,-2.6%,26.9µM*,-5.6%,-0.3%
O=C(/C=C/c1ccc(Cl)cc1Cl)N1CCc2ccccc21,2.51µM*,0.794µM*,0.601µM*,6.51µM*,1.58µM*
O=C(CN1C(=O)c2ccccc2S1(=O)=O)Nc1cccc(S(=O)(=O)N2CCOCC2)c1,.,.,.,-0.9%,.
Nc1c(-c2cccs2)cnn1-c1nc(-c2ccc(F)cc2)cs1,-5.6%,?,7.57µM*,5.5%,?
CC1CCC(NC(=O)c2ccc3nc[nH]c3c2)CC1 (stereo not given),7.9%,25.1%,?,5.4%,?
OCc1nc2nc(Cl)c(Cl)nc2[nH]1,.,-0.3%,7.7%,-4.2%,2.9%
CC(C)Oc1ccc(C2c3c(oc4ccccc4c3=O)C(=O)N2CCCN2CCOCC2)cc1 (stereo not given),.,13.9%,1.0%,20.6µM*,4.0%
Cc1nc2sc(C(N)=O)c(N)c2c(C)c1CC(=O)c1ccccc1,24.1%,2.82µM*,16.9µM*,-5.6%,3.55µM*
CCCCOc1ccc(C(=O)N2CCC(c3nc4ccccc4o3)CC2)cc1,.,.,-4.5%,.,.
Cc1cccc(-c2nc3cc(NC(=O)Cc4ccc(Cl)cc4)ccc3o2)c1,-20.5%,.,1.6%,.,.
Cc1cccc2cc(CN(Cc3cccnc3)C(=O)c3ccncc3)c(=O)[nH]c12,11.2%,-0.4%,4.2%,-7.2%,-0.1%
COc1ccccc1Oc1nc(C)c(C(C)=O)cc1C#N,-31.5%,-2.1%,-1.1%,-4.0%,-22.4%
CCOC(=O)/C=C/C(=O)Nc1ccc(S(=O)(=O)N2CCCCCC2)cc1,.,-11.0%,-0.8%,0.0%,-2.7%
CC(=O)c1ccc(N2CCN(C(=O)c3cc(C)on3)CC2)cc1,2.0%,-1.9%,2.5%,6.5%,-3.0%
O=C(Nc1ccccn1)C(=O)Nc1ccccn1,.,1.26µM*,5.36µM*,4.61µM*,1.41µM*
CCC1CCC2(CC1)NC(=O)N(CC(=O)Nc1ccc(OC)c(Cl)c1)C2=O (stereo not given),.,-1.8%,4.3%,0.1%,-3.2%
Oc1cccc(Nc2ncnc3c2oc2ccccc23)c1,.,?,8.49µM*,13µM*,3.55µM*
COC(=O)COc1cccc(-n2cnnn2)c1,6.0%,-5.7%,3.4%,1.7%,0.0%
Cc1ccoc1C(=O)Nc1ccc2ccccc2c1,.,0.447µM*,0.379µM*,?,1µM*
CCOC(=O)Nc1sc2c(c1C#N)CCCC2,29.9%,3.98µM*,15.1µM*,14.6µM*,?

# Screens deposited in PubChem by National Center for Advancing Translational Sciences (NCATS).
